Reference: PubChem BioAssay (NCI)
The panel holds about 79,000 compounds, 15% with a hit somewhere; the sample as a whole holds those more often. No stated cut-off is given here; in the data, active means growth inhibition above about 70%; inactive means the rest.

Key:
[1] = NCI Yeast Anticancer Drug Screen. Data for the rad50 strain (AID 155);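 further: 0% = growth of vehicle-only cultures of the same strain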; settings: S. cerevisiae rad50 strain growth inhibition; at 50.0 µM; stronger effect = higher value
In short: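 Growth of the mutant yeast was measured after compound exposure and referenced to vehicle-treated cultures.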

[2] = NCI Yeast Anticancer Drug Screen. Data for the mec2-1 strain (AID 157); settings: S. cerevisiae mec2-1 strain, at 50.0 µM, stronger effect = higher value
In short: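 mec2-1 yeast strain, carrying an alteration in DNA damage repair or cell cycle control, was exposed to compounds; growth inhibition was measured relative to vehicle-treated controls.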

[3] = NCI Yeast Anticancer Drug Screen. Data for the sgs1 mgt1 strain (AID 161);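 further: 0% = growth of cultures given vehicle only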; settings: S. cerevisiae sgs1 mgt1 strain, at 50.0 µM, stronger effect = higher value
In short: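 Percent growth inhibition was derived by comparing compound-exposed mutant yeast with vehicle-exposed cultures. The strain carries alterations in DNA damage repair.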

[4] = NCI Yeast Anticancer Drug Screen. Data for the cln2 rad14 strain (AID 165);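 further: 0% = growth equal to vehicle treated cultures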; settings: S. cerevisiae cln2 rad14 strain, at 50.0 µM, stronger effect = higher value
In short: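 Yeast carrying cln2 and rad14 alterations (cell cycle control and DNA damage repair) were exposed to compounds. Growth inhibition was measured against vehicle-treated controls.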

[5] = NCI Yeast Anticancer Drug Screen. Data for the bub3 strain (AID 167); settings: S. cerevisiae bub3 mutant strain, at 50.0 µM, stronger effect = higher value
In short: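 Whole-cell yeast assay. The mutant strain was incubated with compounds, and growth inhibition was determined by comparison with vehicle-treated cells.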

[6] = NCI Yeast Anticancer Drug Screen. Data for the mlh1 rad18 strain (AID 175); settings: S. cerevisiae mlh1 rad18 strain growth inhibition; at 50.0 µM; stronger effect = higher value
In short: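 Growth inhibition of the yeast strain was measured after compound exposure and expressed relative to vehicle-treated controls. The strain carries defined defects in DNA damage repair.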

Measured: growth inhibition

CCCCNC1(N(C)C)N=C(N(C)C)N=C(N(C)C)O1 (stereo unspecified)
inactive: [1] -2.2% | [2] -1.4% | [3] -1.05% | [4] 17.8% | [5] 8.35% | [6] -0.45%

COc1ccc(-c2cc(C)n(C3OC(CO)C(O)C(O)C3O)c(=S)c2C#N)cc1 (stereo unspecified)
inactive: [1] 23.9% | [2] 8.15% | [3] -9.05% | [4] -19.1% | [5] -0.6% | [6] 13.7%

CCCOCOCCC
inactive: [1] -22.5% | [2] 0.05% | [3] -13.2% | [4] -28.4% | [5] 11.7% | [6] -27.5%

Cc1cc(C)n2c(-c3ccccc3)nnc2c1
inactive: [1] 19.1% | [2] -7.2% | [3] -20.2% | [4] -7.05% | [5] 8.05% | [6] -8.85%

NNC(=O)C(=O)N/N=C(/CC1(O)C(=O)Nc2ccccc21)c1ccc(Cl)cc1Cl (stereo unspecified)
inactive: [1] -0.9% | [2] 4% | [3] -15.9% | [4] -53.4% | [5] 0.75% | [6] -1.95%

CC(=O)NC(Cc1c[nH]c2ccccc12)C(=O)O (stereo unspecified)
inactive: [1] -21.4% | [2] -37.8% | [3] -30.6% | [4] -23.4% | [5] -35.8% | [6] -5.65%

CCOC(=O)C1=C(Nc2cccc3ccccc23)OC/C1=N\NC(=O)c1ccccc1O
inactive: [1] 24.2% | [2] 28.6% | [3] 20.3% | [4] 14.8% | [5] 27.8% | [6] 12.8%

CCCCCCCCCCCCCCCCCCNc1nc(=O)n(C2CC(O)C(COP(=O)(O)O)O2)cc1F (stereo unspecified)
inactive: [1] 12.9% | [2] 12.6% | [3] 16.8% | [4] 17% | [5] 9.25% | [6] -23%

CC(=O)Nc1ccc(C(=O)NN2C(=O)CSC2c2ccc([N+](=O)[O-])cc2)cc1 (stereo unspecified)
inactive: [1] -24.1% | [2] -39.8% | [3] -54.5% | [4] -6.3% | [5] -24.3% | [6] -53.2%

O=[n+]1c2c(n([O-])c3cc(Cl)c(Cl)cc31)CCCC2
inactive: [1] 11.8% | [2] 11.2% | [3] 17.5% | [4] -2% | [5] 25.9% | [6] 4.9%

O=C(O)c1cccc(N=Nc2ccccc2)c1O
inactive: [1] 22.1% | [2] -12.4% | [3] 4.65% | [4] -7.1% | [5] 6.05% | [6] 10.7%

CCCCCc1c(Cl)nc(Cl)nc1Cl
inactive: [1] -14.2% | [2] 11.2% | [3] 12.3% | [4] -38.8% | [5] 26.9% | [6] -18.1%

O=C(O)c1cccc(F)c1C(=O)O
inactive: [1] -4.5% | [2] -3.65% | [3] -1.5% | [4] -20.4% | [5] -2.95% | [6] 7.3%

CSc1nc2ncnc(NCc3ccc(Cl)cc3)c2[nH]1
inactive: [1] -11% | [2] -4.35% | [3] -4.1% | [4] -43.3% | [5] -7.45% | [6] -35.7%

CC1=C(N2CCCCC2)S(=O)(=O)c2ccccc2C1
inactive: [1] 42.6% | [2] 3.6% | [3] 26.5% | [4] -19.6% | [5] 8.15% | [6] 44%

CCCCCO/C=C/CN1CCOCC1
inactive: [1] 8.85% | [2] 15.2% | [3] 3.1% | [4] -8.5% | [5] 11.8% | [6] -3.2%

CC1=NN(c2nc(N)nc(CSc3cc(Cl)c(C)cc3S(N)(=O)=O)n2)C(C)(C)C1
inactive: [1] -15.5% | [2] -8.7% | [3] 12.2% | [4] -8.35% | [5] -18.1% | [6] -4.95%

Cc1cccc(C(C)C)c1NC(=O)/C(Cc1c([N+](=O)[O-])cccc1[N+](=O)[O-])=N/NC(=O)CC#N
inactive: [1] -0.15% | [2] -3.6% | [3] 13.8% | [4] 11.2% | [5] -23.2% | [6] 4.8%

N#C/C(N)=C(\C#N)NC=NCCO
inactive: [1] 5.35% | [2] 7.75% | [3] 13.2% | [4] 18% | [5] 10.6% | [6] -37.8%

CC(C)CSC(SCC(C)C)C(O)C(O)C(O)CO (stereo unspecified)
inactive: [1] -6.85% | [2] 3% | [3] 5.4% | [4] -35.2% | [5] 10.2% | [6] 6%

CC(C)Cc1ccc(OC(=O)Nc2ccccc2)cc1
inactive: [1] -7.5% | [2] -1.6% | [3] -2.9% | [4] -3.4% | [5] -13.5% | [6] 2.05%

C/C(=N\O)c1cccc[n+]1Cc1ccccc1
inactive: [1] 12.2% | [2] 12.7% | [3] -15.8% | [4] -21.6% | [5] 17.8% | [6] -3.6%

Nc1ccc2[nH]c(=O)c(=O)[nH]c2c1
inactive: [1] 2% | [2] 14.7% | [3] -24.1% | [4] 4.95% | [5] 1.1% | [6] 14.8%

CCCC(=O)Nc1ccc(OC)cc1
inactive: [1] 16.8% | [2] 11.2% | [3] 9.55% | [4] -43.2% | [5] -1.85% | [6] 1.9%

CCOC(=O)/C(=C/c1ccc(N(C)C)cc1)N(CC)CC
inactive: [1] -34.2% | [2] -10.2% | [3] -14.9% | [4] 13.4% | [5] 7.25% | [6] -18.6%

O=C(COc1ccccc1)Nc1cccc(C(=O)O)c1
inactive: [1] 1.2% | [2] 13.5% | [3] 21.9% | [4] 0.9% | [5] 36.6% | [6] 32.2%

COc1ccccc1C(=O)C(CN(C)C)CN(C)C
inactive: [1] -2.5% | [2] -19.2% | [3] 6.65% | [4] 15.3% | [5] -23.3% | [6] 13.7%

O=P(O)(O)c1ccc2c(c1)OCCOCCOCCOCCO2
inactive: [1] -41.9% | [2] -10.9% | [3] -29.5% | [4] -21.9% | [5] -24.4% | [6] -14.8%

CCOc1ccccc1N=Nc1c(C)nn(C(=S)SC)c1OCC
inactive: [1] 22.5% | [2] 18.4% | [3] 26.4% | [4] 30.2% | [5] 14% | [6] 39.2%

c1ccc(-c2cc3c4ccccc4ccn3c2)cc1
inactive: [1] 15.2% | [2] 10.2% | [3] 20.2% | [4] 3.65% | [5] -2.95% | [6] -5.95%

Cc1cc(=O)n(-c2c(C)cccc2Cl)c(/C=C(\O)c2ccncc2)n1
inactive: [1] 4.25% | [2] -2.65% | [3] 3.8% | [4] 8.3% | [5] 4.15% | [6] 2.85%

N#CCc1c(-c2ccccn2)[nH]c2ccccc12
inactive: [1] 9.25% | [2] 1.35% | [3] -3% | [4] 18.8% | [5] -11.2% | [6] 12%

CCOC(=O)N1Cc2cc3ccccc3nc2C1CC(=O)O (stereo unspecified)
inactive: [1] -14.8% | [2] 11.9% | [3] -3.6% | [4] -28.1% | [5] -1.65% | [6] -24.8%

c1cnc2c(c1)-n1cccc1C1(CCOCC1)NN2
inactive: [1] -73.5% | [2] -30.2% | [3] -54.5% | [4] -11.3% | [5] -13.3% | [6] -40.9%

C/C=N\n1c(C)c(C#N)c(C#N)c1N
inactive: [1] 8.6% | [2] 10.2% | [3] -23.6% | [4] -14.1% | [5] -21.7% | [6] -35.5%

O=C1CC(O)C2C(=O)c3c(c(Cl)c4ccccc4c3O)C(=O)C2C1 (stereo unspecified)
inactive: [1] 12.1% | [2] 12.4% | [3] 10.2% | [4] 4.75% | [5] 3.85% | [6] 20.3%
